High-throughput results (PubChem)
BAZ2B block – inhibitors of human BAZ2B bromodomain | AID 504333 | AlphaScreen BAZ2B-H3K14Ac peptide displacement | Potency, µM (series often up to 114 µM), hits mostly inhibitors | 360,000 compounds, 4.4% hits | Q9UIF8; note: nearly all actives have a fitted effect of over 60% in size
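AlphaScreen displacement: compounds (up to 110uM) incubated 30 min at room temperature with a preformed 50 nM BAZ2B/50 nM biotinylated H3K14Ac peptide complex in PBS pH 7.4 with Tween-20. Donor and acceptor beads at 10 ug/mL final added, 20 min light-protected before reading.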
JMJD2A Tudor – blocks the human JMJD2A Tudor domain; AlphaScreen JMJD2A-Tudor / H3K4me3 peptide binding; 390,000 compounds, 4.4% hits; Potency, µM (top dose mostly 114 µM), actives largely listed as inhibitors; note: nearly all actives have a fitted effect of over 50% in size
HP1b binding inh – HP1-beta chromodomain-methylated histone interaction inhibition; P83916; AlphaScreen HP1-beta / biotin-H3K9me3 peptide binding; Potency, µM (top dose mostly 114 µM), usual class: inhibitors; 390,000 compounds, 0.56% hits; AID 540317; note: nearly all actives have a fitted effect of over 70% in size
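AlphaScreen: HP1-beta (50 nM) preformed 30 min with biotin-H3(1-18)K9me3 peptide (50 nM) in PBS pH 7.4, 0.01% Tween-20. Compound added for 30 min at RT, then streptavidin donor/nickel chelate acceptor beads (10 ug/mL) for 30 min.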
G9a inh – blocks human histone lysine methyltransferase G9a. G9a H3K9 monomethylation, AlphaScreen, 2 h. AID 504332. 350,000 compounds, 8.8% hits. Potency, µM (doses to about 102 µM), usual class: inhibitors; note: nearly all actives have a fitted effect of over 75% in size
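AlphaScreen read-out: biotin-H3K9 peptide (500 nM) methylation by 20 nM enzyme with 20 uM SAM, 2 h at room temperature after 15 min compound preincubation; anti-monomethyl H3K9 antibody plus donor/acceptor beads, 10 min dark.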
GLS inh – inhibitors of human glutaminase (GLS) | 410,000 compounds, 0.21% hits | Potency, µM (highest dose often 45.5 µM), hits mostly inhibitors | AID 624170 | GLS enzymatic activity, qHTS titration | O94925
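hKGA in 45 mM KH2PO4 pH 8.2, 0.02% Tween-20 with pin-transferred compounds; 1 mM L-glutamine (stock) plus glutamate oxidase/HRP/Amplex Red coupling added. Fluorescence read initially and after 30 min at RT.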
L3MBTL1 block – L3MBTL1 (human) inhibition | Q9Y468 | AlphaScreen L3MBTL1–H3K9me1 peptide binding | Potency, µM (titrated, usually from 57.1 µM), hits mostly inhibitors | 230,000 compounds, 0.66% hits; note: nearly all actives have a fitted effect of over 60% in size
Target sequence (Q9Y468 whole entry, looked up): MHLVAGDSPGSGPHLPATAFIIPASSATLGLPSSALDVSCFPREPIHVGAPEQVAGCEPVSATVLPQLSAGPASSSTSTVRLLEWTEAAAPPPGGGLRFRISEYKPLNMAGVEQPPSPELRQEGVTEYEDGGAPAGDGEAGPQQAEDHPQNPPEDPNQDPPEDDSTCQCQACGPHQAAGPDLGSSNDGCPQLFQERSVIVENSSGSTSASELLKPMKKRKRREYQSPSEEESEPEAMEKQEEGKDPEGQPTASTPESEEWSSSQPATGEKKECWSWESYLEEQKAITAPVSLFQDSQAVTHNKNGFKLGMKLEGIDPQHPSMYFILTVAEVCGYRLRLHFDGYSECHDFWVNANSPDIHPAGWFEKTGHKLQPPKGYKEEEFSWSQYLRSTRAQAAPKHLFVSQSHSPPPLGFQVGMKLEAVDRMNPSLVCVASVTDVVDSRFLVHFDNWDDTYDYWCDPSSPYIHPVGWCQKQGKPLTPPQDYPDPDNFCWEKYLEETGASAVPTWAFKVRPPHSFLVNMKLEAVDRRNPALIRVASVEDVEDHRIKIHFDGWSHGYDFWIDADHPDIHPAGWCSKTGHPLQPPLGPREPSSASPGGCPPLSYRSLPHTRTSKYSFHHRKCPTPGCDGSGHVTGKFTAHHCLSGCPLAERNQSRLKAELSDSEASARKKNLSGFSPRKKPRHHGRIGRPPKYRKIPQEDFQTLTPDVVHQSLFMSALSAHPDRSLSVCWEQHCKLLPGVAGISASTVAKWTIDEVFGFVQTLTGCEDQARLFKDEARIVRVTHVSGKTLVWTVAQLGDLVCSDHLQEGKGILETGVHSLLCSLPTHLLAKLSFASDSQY
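Displacement of a biotinylated histone H3(1-15) peptide monomethylated at Lys9 (75 nM) from L3MBTL1 (50 nM) was measured by AlphaScreen after a 30 min room-temperature compound incubation; cefsulodin titration served as intraplate control.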
Numbers stand for hits; 0 = inactive; ? = inconclusive; - = no result given; [ ] = dose if it differs, or a comment. Compounds with a hit are over-represented: about 10% of the library has one in this group of screens. Calls come from the whole dose curve; as a rule, active = well fitted curve in the direction sought with a large enough effect; inconclusive = small, poorly fitted or top-dose-only effect, or another doubt; inactive = no such curve, though single readings can be large; an effect the other way counts as inactive or inconclusive.

SMILES	BAZ2B block	JMJD2A Tudor	HP1b binding inh	G9a inh	GLS inh	L3MBTL1 block
CC1CCCCN1S(=O)(=O)c1ccc(C(=O)Nc2nnc(-c3ccco3)o2)cc1 (stereo not given)	89µM	0	0	-	0	-
COc1ccc(CNC(=O)c2ccccc2SCC(=O)N2CCCC2)cc1OC	0	0	0	44.7µM	0	0
COC(=O)c1[nH]c2ccc(C)cc2c1NC(=O)Nc1ccc(OC)cc1	0	0[11.4 µM]	0	45µM	0	0
O=C(Nc1cccc(S(=O)(=O)N2CCCCC2)c1)c1ccccn1	?	?	0	5.62µM	0	-
CCSc1nnc(NC(=O)c2cccnc2)s1	0	0	0	0[12.7 µM]	0	-
CCC1CO/C(=C(\C(Cl)=C(Cl)Cl)[N+](=O)[O-])N1 (stereo not given)	0	0[11.4 µM]	?	79µM	0	-
Cc1cc(C)c2c(n1)sc1c(=O)[nH]c(SCc3ccccc3)nc12	0	0	0	?	0	0
Cc1cccc(NC(=O)C2CCN(c3nnc(-n4c(C)ccc4C)s3)CC2)c1C	0	0	0	0	0	-
CCOc1cc(/C=N/NC(=O)c2ccc(=O)n(C)c2)ccc1O	0	0	0	-	7.9µM	0
CCOc1ccccc1N1CCN(C(=O)c2cc3c(C)cc(C)cc3[nH]2)CC1	0	?	0	?	0	-
Cc1ccc(NC(=O)Nc2c(C)n(C)n(-c3ccccc3)c2=O)c(Cl)c1	0	0	0	0	0	-
O=C(NCCCc1ccccc1)c1nn(-c2ccccc2F)nc1CO	0	0	0	0	0	-
O=C(O)c1ccccc1SCc1cn2cc(Br)ccc2n1	0	0	0	?	0	0
CCOC(=O)c1ccc(S(=O)(=O)NCC(c2ccc(N(C)C)cc2)c2c[nH]c3ccccc23)cc1 (stereo not given)	10µM	11.2µM	31.6µM	?	0	?
N#Cc1c([N+](=O)[O-])cc([N+](=O)[O-])cc1S(=O)(=O)Cc1ccccc1	?	79µM	0	?	0	0
CC1CCCCN1C(=O)Cn1c(SCC(=O)N(C)c2ccccc2)nc2ccccc21 (stereo not given)	0	0	0	0[12.7 µM]	0	-
Cc1ccc(OCC(=O)c2ccc(Cl)s2)c([N+](=O)[O-])n1	50µM	56µM	0	50µM	0	0
COc1ccc(NCc2ccc(OC)c(Cn3ccnc3)c2)c(OC)c1	50.1µM	39.8µM	?	11.2µM	?	-
Cc1ccc(NC(CC(=O)c2ccccc2)c2ccc(F)cc2)cc1 (stereo not given)	?	?	0	0	0	0
COCCNC(=O)c1ccc2c(c1)N(Cc1ccc(C(F)(F)F)cc1)C(=O)c1ccccc1S2	-	0	0	0	0	-
Cc1ccc(NC(=O)CCc2ccccc2)cc1C	-	-	-	-	0	-
Cc1ccc(S(=O)(=O)Nc2cc(C)c(O)cc2C)cc1	0	0	0	50µM	0	0
O=c1c2oc3ccccc3c2n(Cc2cccc(C(F)(F)F)c2)c(=O)n1Cc1ccc2c(c1)OCO2	0	0	0	?	0	-
O=C(CCS(=O)(=O)c1ccc(Br)cc1)NCCc1ccccc1	?	40µM	?	50µM	0	-
Cc1c(Cl)cccc1NC(=O)CC(c1ccc(F)cc1)N1Cc2ccccc2C1=O (stereo not given)	0	0	0	?	0	-
SMILES	BAZ2B block	JMJD2A Tudor	HP1b binding inh	G9a inh	GLS inh	L3MBTL1 block
COc1ccc2c(/C=N/Nc3ccc(C(=O)O)cc3)c[nH]c2c1	?	?	0	?	0	-
Cc1cc(Cl)c2oc(C(=O)N3CCCCC3CCN3CCCC3=O)c(C)c2c1 (stereo not given)	50µM	0	0	-	0	-
CC(Sc1cccc[n+]1[O-])C(=O)Nc1cc(Cl)c(Cl)cc1Cl (stereo not given)	-	0	0	-	0	0
COc1ccc(CNC(=O)CCS(=O)(=O)c2ccc(Br)cc2)cc1	50µM	?	?	45µM	0	-
CNc1ccccc1C(C)(C)c1cc(-c2cccc([N+](=O)[O-])c2)no1	?	?	0	32µM	0	?
Cc1ccc(-c2nnc(SCC(=O)NCCC(C)C)nc2-c2ccc(C)cc2)cc1	0	?	0	?	0	-
Cc1nc(=S)c2ccccc2[nH]1	0	0	0	?	0	-
O=C(Nc1nc2ccccc2s1)c1cc(-c2ccco2)nc2ccccc12	0	?	0	?	0	0
COc1cc2nc(C3CCC3)nc(N3CCN(c4ccccc4OC)CC3)c2cc1OC	?	?	0	?	0	28µM
Cc1ccc(C(=O)NCC(C)NC(=O)c2ccc(C)c([N+](=O)[O-])c2)cc1[N+](=O)[O-] (stereo not given)	-	0	0	-	0	-
O=C(O)CSC1=NS(=O)(=O)c2ccccc21	-	17.8µM	?	-	-	-
Cc1nc2ccccc2c2c(N)c3ccccc3n12	?	?	?	18µM	?	-
COc1cccc(NS(=O)(=O)c2cc(-c3cnc(C4CC4)o3)ccc2C)c1	0	0	0	?	0	-
CCC(C(=O)Nc1cc(OC)ccc1OC)n1c(C)c2cnn(-c3ccccc3)c(=O)c2c1C (stereo not given)	?	?	0	0	0	-
Cc1nn(-c2ccccc2)c(N)c1Sc1cccc([N+](=O)[O-])c1	?	56µM	0	?	0	0
Cc1ccccc1CNC(=O)CN1C(=O)CCCc2ccccc21	0	0	0	0	0	-
CCCC(=O)N(Cc1cc(=O)[nH]c2ccccc12)c1ccccc1OC	0	0	0	44.7µM	0	-
CCc1ccc(S(=O)(=O)c2nnn3c2nc(Nc2ccc(F)cc2)c2cc(Cl)ccc23)cc1	0	0	0	0	0	-
O=C(CN1CCCCC1)Nc1cc(S(=O)(=O)N2CCOCC2)ccc1N1CCCC1	0	0	0	0	0	0
Cc1ccc(-c2cc(C(=O)N3CCOCC3)c3cc(C)ccc3n2)cc1	0	0	0	0	0	-
O=C(CCc1ccccc1)Nc1ncnc2c1C(c1ccccc1)c1c(ccc3ccccc13)O2 (stereo not given)	-	0	-	-	-	-
CCc1ccc(NC(=O)Cn2ncc3c(C)n(Cc4cccc(Cl)c4)c(C)c3c2=O)cc1	79.4µM	0	0	0	0	-
Cc1csc(CNc2ncnc3ccc(-c4ccc5c(ccn5C)c4)cc23)c1	0	-	-	0[12.7 µM]	-	0
CCOCc1cc(CN2CCN(c3cccc(C(F)(F)F)c3)CC2)c(O)c2ncccc12	28.2µM	56.2µM	0	0	0	-
COc1ccc(C)cc1NC(=O)C(=O)NCC(c1cccnc1)N1CCN(c2ccccc2F)CC1 (stereo not given)	0	0	0	0	0	-
CC(=O)c1ccc(-n2c(CCC(=O)O)ccc2-c2ccc(Br)cc2)cc1	?	?	0	40µM	0	-
COc1cccc(-n2cn[nH]c2=S)c1	0	?	0	13µM	0	-
Cc1cc(/C=C(/C#N)C(=O)O)c(C)n1-c1cccc2ccccc12	?	0	0	0[2.33 µM]	0	-
